Reference: the supplement of paper PMC3545927
The list shows a part of the results. The true hit rate is not given.

Target: furin, P09958
Experiment: furin cleavage Z-score vs untreated control; higher = more cleavage, active = 3.5 or more, inactive = 1 or less, 8 variable residues between constant flanks
Outline: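 Purified furin digested bead-held 8-mer peptide–cDNA fusions at 1:10 enzyme:substrate in 0.01 ml of 50 mM HEPES pH 7.5 with CaCl2 and NaCl for 7.5, 15 or 30 min. The cleavage Z-score compares sequencing counts of released DNA with furin-free reactions on a log scale, with lowess adjustment and median absolute deviation scaling.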

Sequence of furin, P09958 (P09958 whole entry): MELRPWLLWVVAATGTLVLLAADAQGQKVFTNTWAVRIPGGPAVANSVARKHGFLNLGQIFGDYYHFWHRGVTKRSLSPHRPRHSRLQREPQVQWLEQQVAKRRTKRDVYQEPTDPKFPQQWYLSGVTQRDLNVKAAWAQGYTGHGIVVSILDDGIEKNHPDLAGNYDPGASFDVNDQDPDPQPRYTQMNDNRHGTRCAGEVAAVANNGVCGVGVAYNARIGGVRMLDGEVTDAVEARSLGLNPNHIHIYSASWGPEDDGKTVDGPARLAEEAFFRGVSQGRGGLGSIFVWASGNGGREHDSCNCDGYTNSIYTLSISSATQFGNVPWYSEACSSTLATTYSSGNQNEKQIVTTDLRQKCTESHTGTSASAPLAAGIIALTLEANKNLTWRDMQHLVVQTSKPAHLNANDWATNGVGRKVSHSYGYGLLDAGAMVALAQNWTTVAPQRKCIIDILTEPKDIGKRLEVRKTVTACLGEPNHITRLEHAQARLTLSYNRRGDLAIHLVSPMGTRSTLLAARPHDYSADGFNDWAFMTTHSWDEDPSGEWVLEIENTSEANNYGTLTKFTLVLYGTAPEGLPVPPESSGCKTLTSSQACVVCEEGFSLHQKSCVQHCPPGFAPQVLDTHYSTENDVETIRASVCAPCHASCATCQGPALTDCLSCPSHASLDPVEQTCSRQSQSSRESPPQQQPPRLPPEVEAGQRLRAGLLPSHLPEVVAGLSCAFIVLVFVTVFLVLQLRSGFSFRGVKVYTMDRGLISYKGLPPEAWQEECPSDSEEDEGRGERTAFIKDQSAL

Row | Sequence | furin cleavage Z-score (7.5 min) | furin cleavage Z-score (15 min) | furin cleavage Z-score (30 min)
1 | CAEHRLEAACAGNASASA [HC479] | 1.04 | -1.24 (inactive) | -0.381 (inactive)
2 | CAMEECSQPLAGNASASA [HC1759] | 1.51 | 1.8 | 0.466 (inactive)
3 | CAEYVVCCSMAGNASASA [HC2129] | -0.0811 (inactive) | -0.535 (inactive) | -0.778 (inactive)
4 | CASTPCSFHLAGNASASA [HC2527] | -0.634 (inactive) | 0.268 (inactive) | 1.39
5 | CAAAYCLSTGAGNASASA [HC996] | 0.288 (inactive) | 0.367 (inactive) | -0.487 (inactive)
6 | CANAYTTGPCAGNASASA [HC1192] | 0.653 (inactive) | 0.298 (inactive) | 0.115 (inactive)
7 | CAMEECSQSLAGNASASA [HC1757] | 0.758 (inactive) | -0.436 (inactive) | 0.392 (inactive)
8 | CAMRSRNGRWAGNASASA [FS-830] | 0.613 (inactive) | 0.727 (inactive) | 2.67
9 | CARAQRFWSWAGNASASA [FS-3242] | -0.658 (inactive) | -0.187 (inactive) | -0.233 (inactive)
10 | CATAKREKRWAGNASASA [FS-1421] | 7.45 (active) | 10.5 (active) | 8.76 (active)
11 | CAHRCRHKRWAGNASASA [FS-133] | 5.93 (active) | 10.1 (active) | 8.03 (active)
12 | CAEVVTSQWVAGNASASA [HC2222] | -0.277 (inactive) | -0.189 (inactive) | 0.204 (inactive)
13 | CATTPCGGSWAGNASASA [HC62] | -1.67 (inactive) | 0.588 (inactive) | -0.211 (inactive)
14 | CADTMEECSQAGNASASA [HC1818] | -0.715 (inactive) | -1.26 (inactive) | -0.384 (inactive)
15 | CAVKGRGRRDAGNASASA [FS-889] | 10.2 (active) | 9.87 (active) | 8.49 (active)
16 | CALPGRDGRDAGNASASA [FS-457] | -0.75 (inactive) | 1.1 | 0.0293 (inactive)
17 | CALNERIRRDAGNASASA [FS-940] | 13.3 (active) | 15.6 (active) | 11.4 (active)
18 | CAVWKRRAEDAGNASASA [FS-2624] | 0.714 (inactive) | -0.547 (inactive) | 0.046 (inactive)
19 | CAVHVRIRRDAGNASASA [FS-1428] | 15.3 (active) | 15.9 (active) | 11.3 (active)
20 | CAGNNTLHCPAGNASASA [HC448] | 0.837 (inactive) | 0.103 (inactive) | 0.597 (inactive)
21 | CAYSTYGKFLAGNASASA [HC807] | 0.775 (inactive) | -0.645 (inactive) | -0.0395 (inactive)
22 | CAHVGPGEGAAGNASASA [HC1113] | -0.488 (inactive) | 0.461 (inactive) | -1.05 (inactive)

Row | Sequence | furin cleavage Z-score (7.5 min) | furin cleavage Z-score (15 min) | furin cleavage Z-score (30 min)
23 | CAKESRGARGAGNASASA [FS-447] | -0.759 (inactive) | -0.656 (inactive) | -0.69 (inactive)
24 | CARLEREKRAAGNASASA [FS-859] | 7.92 (active) | 10 (active) | 6.63 (active)
25 | CARLRDSGRAAGNASASA [FS-85] | 0.0348 (inactive) | -1.47 (inactive) | -0.955 (inactive)
26 | CARLCRRSRAAGNASASA [FS-1561] | 6.16 (active) | 7.37 (active) | 6.05 (active)
27 | CAKLKLTPIAAGNASASA [HC1637] | -0.816 (inactive) | -1.09 (inactive) | -2.93 (inactive)
28 | CAKERRYARKAGNASASA [FS-257] | 4.36 (active) | 5.28 (active) | 4.54 (active)
29 | CAQKRREKKAAGNASASA [FS-79] | -0.611 (inactive) | 2.25 | 1.6
30 | CARLCRSVSGAGNASASA [FS-1859] | 0.288 (inactive) | 0.971 (inactive) | 1.11
31 | CAKERREKRAAGNASASA [FS-601] | 5.22 (active) | 4.77 (active) | 4.29 (active)
32 | CAHAPTGSGKAGNASASA [HC775] | 0.395 (inactive) | -1.05 (inactive) | -0.0524 (inactive)
33 | CAMEGCSQHLAGNASASA [HC1716] | 1.23 | 0.47 (inactive) | 0.552 (inactive)
34 | CAAEMEECSQAGNASASA [HC1783] | -0.835 (inactive) | 2.03 | -0.939 (inactive)
35 | CASTPCSSHLAGNASASA [HC2537] | -0.548 (inactive) | -0.18 (inactive) | 0.0993 (inactive)
36 | CAEVVTSTFVAGNASASA [HC2227] | 0.885 (inactive) | 0.0423 (inactive) | 0.809 (inactive)
37 | CASRPSWGPTAGNASASA [HC212] | -1.22 (inactive) | 0.133 (inactive) | -0.131 (inactive)
38 | CAYRFVAPGEAGNASASA [HC910] | -0.691 (inactive) | -0.942 (inactive) | -0.913 (inactive)
39 | CAEVAERKREAGNASASA [FS-1195] | -1.19 (inactive) | 1.03 | 0.657 (inactive)
40 | CAPSRRRKREAGNASASA [FS-1385] | 13.2 (active) | 15 (active) | 9.92 (active)
41 | CAIPKARRPEAGNASASA [HC193] | -0.401 (inactive) | -0.306 (inactive) | -0.34 (inactive)
42 | CAYRTRRKREAGNASASA [FS-637] | 9.23 (active) | 8.28 (active) | 6.71 (active)
43 | CAPSPEFFTEAGNASASA [HC1219] | -1.44 (inactive) | -0.301 (inactive) | -0.0659 (inactive)
44 | CAPTRRRWREAGNASASA [FS-1386] | 5.77 (active) | 5.98 (active) | 7.12 (active)
